DRD3 antagonist = blocks the human D3 dopamine receptor | D3R cells, DiscoveRx beta-arrestin luminescence, antagonist mode; active compounds read low | max response, negative = inhibition, % | P35462 | AID 652054 | 360,000 tested, 2.5% active; in the data active = max response below about -50%; inconclusive = no clear call, values can overlap the other calls; note: % is set by controls: 0 for no effect and ±100 for the full control effect
Target sequence (P35462 whole entry, looked up): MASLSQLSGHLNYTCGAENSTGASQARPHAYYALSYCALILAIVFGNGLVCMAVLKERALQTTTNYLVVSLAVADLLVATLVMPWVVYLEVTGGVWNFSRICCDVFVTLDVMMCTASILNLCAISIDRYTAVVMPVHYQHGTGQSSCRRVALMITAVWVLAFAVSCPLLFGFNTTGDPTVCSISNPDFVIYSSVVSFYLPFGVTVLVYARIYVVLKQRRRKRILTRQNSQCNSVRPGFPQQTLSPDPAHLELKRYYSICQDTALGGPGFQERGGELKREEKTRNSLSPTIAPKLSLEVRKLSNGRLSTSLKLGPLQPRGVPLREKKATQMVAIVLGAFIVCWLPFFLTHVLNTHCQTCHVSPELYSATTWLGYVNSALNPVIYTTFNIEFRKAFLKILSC
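Cells expressing the human receptor were seeded at 1500 cells/well, incubated overnight at 37 degrees C in 5% CO2, then exposed to library compounds with dopamine controls for 90 minutes at 37 degrees C before luminescent detection.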
DT40 TDP1 no CPT = qHTS for Inhibitors of human tyrosyl-DNA phosphodiesterase 1 (TDP1): qHTS in cells in absence of CPT. 420,000 tested, 15% active. DT40 Tdp1-/- hTDP1 cells, no CPT, ATP luminescence, 48 h. Potency, µM (series often up to 46.2 µM), without a hit: at the highest dose activity change, negative = growth inhibition, most hits filed as inhibitors; note: potency is the fitted concentration of half-maximal effect; % is set by controls: 0 for no effect and ±100 for the full control effect; nearly all actives have a fitted effect of over 55% in size
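Growth kinetics read by CellTiter-Glo luminescence after ≥48 hr at 37 °C. Cells: DT40 Tdp1-/- stably carrying human TDP1, 400 per well, compound exposure in the absence of CPT (DMSO vehicle).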
IL1B secr inh = inhibitors of inflammasome signaling (IL-1 beta secretion). THP-1 LPS/ATP IL-1B secretion, AlphaLISA, 16 h; active compounds read low. activity change, % at 57.5 µM. 360,000 tested, 4.7% active; in the data active = activity change below about -50%; inconclusive = mostly about -30% to -49%; note: % is set by controls: 0 for no effect and ±100 for the full control effect
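THP-1 cells pretreated 1 hr with compounds (up to 57.5 uM final), then stimulated with LPS (250 ng/mL final) plus ATP (1.25 mM final); secreted IL-1B measured by AlphaLISA after 16 hr, decreased signal indicating inhibition.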
D3 ag = D3 dopamine receptor (human) agonism; P35462; D3R DiscoveRx beta-arrestin cells, luminescence, 90 min; max activation, %; 410,000 tested, 0.58% active; in the data active = max activation above about 30%; note: 0% is about no effect
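Agonist mode: compounds and dopamine controls were applied to plated cells for 90 min at 37 degrees C after an overnight attachment at 1500 cells/well. Luminescent read-out followed 30 - 60 minutes at room temperature with DiscoveRx detection reagent.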
ClpP mod = qHTS Assay for Activators of ClpP; ATP-dependent Clp protease proteolytic subunit (Bacillus subtilis (strain 168)), P80244; purified B. subtilis ClpP, FRET peptide cleavage, 20 min; Potency, µM (series often up to 57.5 µM), for inactives: top-dose activity change, negative = active; 340,000 tested, 1.9% active; active = well fitted falling curve with a large enough effect; inconclusive = small, poorly fitted or top-dose-only effect; inactive = no such curve, though single readings can be large or run the other way; note: potency is the fitted concentration of half-maximal effect; the source files actives as falling curves though it sought activators and does not explain the sign; nearly all actives have a fitted effect of over 65% in size
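FRET quenching reversal measured ClpP activation: 10 microg/mL B. subtilis ClpP at pH 8 with the FRET-FV decapeptide, read at 430 nm after 320 nm excitation. The 20-min minus 0-min signal was scaled between DMSO/no-enzyme wells and ADEP (5.8 microM final).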
DT40 TDP1 CPT = DT40-hTDP1 cell growth loss with CPT; chicken DT40 Tdp1-/-;hTDP1 cells + 20 nM CPT, ATP luminescence, 48 h; Potency, µM (series often up to 46.2 µM), inactives show top-dose activity change, negative = growth inhibition, usual class: inhibitors; 420,000 tested, 12% active; AID 686979; note: potency is the fitted concentration of half-maximal effect; % is set by controls: 0 for no effect and ±100 for the full control effect; nearly all actives have a fitted effect of over 55% in size
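Chicken DT40 Tdp1-/- cells stably complemented with human TDP1 were seeded at 400 cells/well in medium containing 20 nM camptothecin, exposed to pin-transferred compounds, and grown at 37 °C for at least 48 hr. Viability was read as ATP luminescence.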
Starred values were filed as active, the others as inactive; i = inactive; ? = inconclusive; · = not tested or not shown. Compounds with a hit are over-represented: about 21% of the library has one in this group of screens. Unless noted, calls come from the whole dose curve; as a rule, active = well fitted inhibition curve with a large enough effect; inconclusive = small, poorly fitted or top-dose-only effect; inactive = flat fitted curve, though single readings scatter.

SMILES	DRD3 antagonist	DT40 TDP1 no CPT	IL1B secr inh	D3 ag	ClpP mod	DT40 TDP1 CPT
CC(=O)Nc1sc2c(c1C#N)CCCC2	18	4%	25	4	-2%	6%
CCOc1cc(CNC2CCCC2)cc(Cl)c1OCc1ccc(F)cc1	-13	23µM*	-80*	-15	?	15µM*
CCOc1ccccc1CNC(=O)CCc1cn(Cc2ccc(Cl)cc2)c2ccccc12	·	16µM*	·	2	-12%	18µM*
COc1ccc2sc(-c3ccccc3OC)c(-c3ccc(OCCN(C)C)cc3)c2c1	12	21µM*	?	-42	?	16µM*
c1ccc(Cn2c(Cn3c(-c4cnccn4)nc4ccccc43)nc3ccccc32)cc1	-22	?	-14	-4	-27%	26µM*
O=C1CCc2cc(-c3csc(-c4ccc(O)cc4)n3)ccc2N1	·	3.2µM*	·	·	?	11µM*
CCOC(=O)c1ccc(NC(=O)c2ccc(CN3CCc4ccccc4C3)cc2)cc1	?	?	-19	-16	0%	?
CN(C)CCCNc1cc(-c2ccccc2)nc2cc(-c3cccc(F)c3)nn12	-11	7.3µM*	-88*	-2	4%	?
COc1cc(OC)cc(-c2c(-c3ccc(F)cc3)c3cc(-c4ccc5c(c4)OCCO5)ccc3n2C)c1	-14	?	55	6	5%	-28%
O=C1SC(Nc2ccccc2)C(=O)N1c1ccccc1 (stereo unspecified)	·	-9%	·	·	-2%	2%
NC(=O)CC(NC(=O)c1cccc(Br)c1)c1ccc(NC2CCCCCCCCCCC2)c([N+](=O)[O-])c1 (stereo unspecified)	4	-12%	-2	-7	2%	2%
COc1cc(C(=O)Oc2ccc(/C=N/NC(=O)c3ccncc3)cc2)cc(OC)c1OC	52	-15%	6	12	0%	-9%
Cc1ccc(-n2ncc3c(N4CCC(Cc5ccccc5)CC4)ncnc32)cc1	·	?	·	9	-3%	?
CCOc1ccc(-c2cc(C(=O)NCc3ccccc3)c3c(-c4ccc(CC)cc4)[nH]nc3n2)cc1	·	?	·	4	-7%	21µM*
O=C(c1ccc(S(=O)(=O)c2cccc(Cl)c2)c([N+](=O)[O-])c1)N1CCN(c2ccccn2)CC1	-15	2.3µM*	-246*	4	·	2.6µM*
O=C1C=C(c2cc(Cl)cc(Cl)c2)C[C@@H](c2ccc3c(c2)OCO3)C1	-17	-30%	6	-47	0%	-1%
O=C(Oc1ccc(N(Cc2cccs2)C2=NS(=O)(=O)c3ccccc32)cc1)c1ccc(Cl)cc1	4	18µM*	-2	-1	-23%	?
COc1ccc(Cc2nc3ccc(C(=O)NCC4COCCO4)cc3o2)cc1OC (stereo unspecified)	1	9%	14	3	-3%	-9%
Cc1occc1-c1nnc(SCC(=O)N2CCc3ccccc32)o1	?	21µM*	-9	-13	0%	16µM*
O=C(c1ccc(F)cc1F)N1CCCC(c2nc(-c3ccc(F)cc3)no2)C1 (stereo unspecified)	11	18µM*	-21	-18	·	?
COc1ccc(C)cc1NC(=O)N1CCN(S(=O)(=O)c2ccc3c(ccn3C)c2)CC1	·	·	·	-18	-4%	·
CC(=O)c1cccc(Nc2nc(-c3sc(N)nc3C)cs2)c1	5	16µM*	-3	4	-20%	12µM*
CC1(c2ccc(Cl)cc2)NC(=S)N2C1NC(=S)N2c1ccccc1 (stereo unspecified)	-4	-29%	?	2	·	-11%
CC(/C=N\NC(=O)c1ccc2c(c1)OCO2)c1ccccc1 (stereo unspecified)	9	8%	17	-3	-2%	-20%
